Source: PubChem BioAssay
DENV2 CPE rescue: inhibitors of DENV2 cytopathic effect; DENV2-infected cells, cytopathic effect rescue, plate reader; CPE inhibition, % at 9.99 µM; hit rate 1.7% among 350,000; AID 651640; in the data active = CPE inhibition above about 20%, passing the limit was not always enough; inconclusive = no clear call, values can overlap the other calls; tested in BHK-21 cells;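 note: 0% = median of neutral control wells and 100% = median of positive control wells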
Rtt109 Vps75: inhibitors of Candida albicans Rtt109/Vps75 histone acetyltransferase; purified Rtt109/Vps75, ThioGlo CoA-SH fluorescence, 4 h; inhibition, % at 34.9 µM; hit rate 0.16% among 330,000;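 active = inhibition of at least 50% in every replicate; inconclusive = best replicate reaches 50% inhibition but some replicates fall short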
Target sequence (Q5AAJ8 whole entry, looked up): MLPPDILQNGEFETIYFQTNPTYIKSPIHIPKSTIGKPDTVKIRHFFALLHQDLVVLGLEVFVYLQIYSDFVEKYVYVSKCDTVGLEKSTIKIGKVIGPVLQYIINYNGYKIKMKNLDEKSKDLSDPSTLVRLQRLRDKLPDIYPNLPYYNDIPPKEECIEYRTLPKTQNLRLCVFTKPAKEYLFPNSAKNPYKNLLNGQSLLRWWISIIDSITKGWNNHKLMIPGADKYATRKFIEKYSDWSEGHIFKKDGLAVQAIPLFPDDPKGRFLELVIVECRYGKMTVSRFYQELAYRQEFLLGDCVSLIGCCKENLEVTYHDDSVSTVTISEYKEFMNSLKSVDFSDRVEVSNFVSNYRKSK
SIRT5 block: inhibitors of human sirtuin-5 desuccinylase; Q9NXA8; Purified SirT5, succinyl-peptide AMC, trypsin-coupled fluorescence; inhibition, % at 15 µM; hit rate 1.1% among 330,000; AID 652115; in the data active = inhibition above about 15%; inconclusive = no clear call, values can overlap the other calls
PDI inh: PDI (human) enzyme inhibition. hit rate 0.052% among 350,000. PDI insulin aggregation turbidity, A650, 90 min. AID 588391. inhibition, % at 10 µM;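 active = mean inhibition across replicates of 30% or more, whatever share of single replicates reach that level; inconclusive = mean inhibition below 30% while every single replicate reaches 30%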
ERp5 inh: blocks human ERp5 reductase activity on insulin; Q15084; ERp5 insulin aggregation, absorbance 650 nm, 90 min; inhibition, % at 9.99 µM; hit rate 0.05% among 350,000; AID 651711;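 active = mean replicate inhibition above about 25%, with every replicate also reaching it, limit read from the data, passing the limit was not always enough; inconclusive = only one of those two criteria met; inactive = neither criterion met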
An asterisk follows results filed as active; ? = inconclusive; / = not tested or not shown. A selection: hits, their analogues and other compounds. The true share with any hit is near 2.3%.

SMILES	DENV2 CPE rescue	Rtt109 Vps75	SIRT5 block	PDI inh	ERp5 inh
COc1ccccc1C(=O)Nc1ccc2c(c1)C(=O)N(C)C[C@@H](OC)[C@H](C)CN(CC1CC1)[C@H](C)CO2	-9	/	-1	/	-1
CCNC(=O)Nc1ccc2c(c1)C(=O)N(C)[C@@H]1CC[C@H](CC(=O)NCc3ccccc3F)O[C@@H]1CO2	?	/	3	/	-3
COc1cc(S(=O)(=O)N2CCN(c3ccccn3)CC2)ccc1Br	-6	1	4	-8	4
Cc1cc(C)c(C(=O)OCC(=O)NC(=O)c2ccccc2)c(C)c1	?	1	-3	6	-6
CC1(C(=O)Nc2cccc(C(F)(F)F)c2)Cc2c(-c3cccc(C(N)=O)c3)ccnc2O1 (configuration not stated)	-2	/	-4	6	6
C[C@H](CO)N1C[C@H](C)[C@@H](CN(C)C(=O)Nc2ccc3c(c2)OCO3)Oc2ccc(NC(=O)CCCCCC(=O)Nc3ccccc3N)cc2C1=O	-4	/	8	/	10
CCCN(Cc1nnc(-c2ccccc2Cl)o1)C(=O)c1cc(S(=O)(=O)N2CCOCC2)ccc1F	12	2	15*	3	2
C[C@@H]1CCCCO[C@H](CN(C)S(=O)(=O)c2ccc(F)cc2)[C@@H](C)CN([C@@H](C)CO)C(=O)c2cc(NS(=O)(=O)c3ccccc3)ccc2O1	-2	/	17*	/	4
COCC(=O)N(C)C[C@H]1[C@H](c2ccccc2)[C@@H](CO)N1C(=O)Cc1ccncc1	10	/	20*	/	-1
C[C@@H]1CN([C@@H](C)CO)S(=O)(=O)c2ccc(C3=CCCC3)cc2O[C@@H]1CN(C)S(=O)(=O)c1ccc(F)cc1	-4	/	-1	/	5
CN1c2ccc(Br)cc2[C@H]2[C@H](CCN2C(=O)C2CCCCC2)[C@@H]1CO	-2	/	1	/	1
CC1=CC(C)(C)n2c(O)c(N=N)c3cc(C)cc1c32	49*	0	-1	-2	-3
CCN1[C@@H]2Cn3c(ccc(-c4ccncc4)c3=O)[C@H]1[C@@H](C(=O)NCc1ccccc1)[C@@H]2CO	1	/	-4	/	3
C[C@@H]1CN([C@H](C)CO)C(=O)c2cc(C#Cc3ccc(F)cc3)cnc2O[C@@H]1CN(C)C(=O)c1ccccc1F	45*	/	-1	/	4
CCCCNC(=O)O[C@H]1C[C@@H]2CCN3C(=O)CCC[C@H]([C@H]1Cc1ccccc1)[C@H]23	54*	2	0	1	3
C[C@@H]1CN([C@H](C)CO)C(=O)Cc2cc(NC(=O)C3CCCCC3)ccc2O[C@@H]1CN(C)Cc1ccccc1	-7	/	1	/	4
Cc1ccc(S(=O)(=O)N2CC[C@@H]3[C@H]2c2cc(-c4ccc(C#N)cc4)ccc2N[C@@H]3CO)cc1	24*	/	/	/	/
COc1ccc([C@H]2/C=C\CN(C(=O)c3ccc(C)cc3)[C@@H](C)C(=O)N2Cc2ccc(F)cc2)cc1	125*	13	/	2	-4
CC(C)C#Cc1ccc2c(c1)O[C@@H](CN(C)CC1CC1)[C@@H](C)CN([C@@H](C)CO)S2(=O)=O	?	/	4	/	1
CC(C)CC#Cc1ccc2c(c1)O[C@@H](CN(C)C(=O)CC1CC1)[C@H](C)CN([C@@H](C)CO)S2(=O)=O	2	/	11	/	5
C[C@@H]1CN([C@H](C)CO)C(=O)c2cccc(NC(=O)C3CCOCC3)c2O[C@H]1CN(C)Cc1ccc(Oc2ccccc2)cc1	25*	/	4	/	1
C[C@@H]1CN([C@@H](C)CO)C(=O)Cc2cc(NC(=O)Cn3cnnn3)ccc2O[C@H]1CN(C)C(=O)Nc1ccc2c(c1)OCO2	-4	/	-1	/	-5
CN1CCN(C(=O)C[C@@H]2CC[C@H]3[C@@H](COC[C@H](O)CN3C(=O)Nc3ccc(Cl)cc3)O2)CC1	-9	/	-1	/	-2
COc1ccc(S(=O)(=O)Nc2ccc3c(c2)C(=O)N([C@H](C)CO)C[C@H](C)[C@@H](CN(C)C(=O)Nc2c(C)noc2C)OCCCC[C@@H](C)O3)cc1	41*	/	-2	/	6
COc1ccc(OC)c(NC(=O)CSc2n[nH]c(-c3cccnc3)n2)c1	4	4	17*	-8	0
SMILES	DENV2 CPE rescue	Rtt109 Vps75	SIRT5 block	PDI inh	ERp5 inh
CO[C@@H]1CN(C)C(=O)c2ccc(NS(C)(=O)=O)cc2OC[C@@H](C)N(C(=O)NC(C)C)C[C@H]1C	4	/	1	/	2
O=C(CC1CC1)N1CC(=O)N2[C@@H](CO)[C@@H](c3ccc(C#Cc4cccc(F)c4)cc3)[C@@H]2C1	29*	/	0	/	2
CC(=O)/C(C#N)=C1\NC(=O)C(Cc2cc(Cl)ccc2Cl)S1 (configuration not stated)	57*	1	2	-4	6
Cn1nc(C(F)(F)F)c(-c2ccc(Br)cc2)c1NC(=O)c1nccnc1C(=O)O	-5	-3	-2	3	5
C[C@H]1CN([C@@H](C)CO)C(=O)Cc2cc(NS(=O)(=O)c3ccc(Cl)cc3)ccc2O[C@@H]1CN(C)Cc1ccc2c(c1)OCO2	23*	/	6	/	0
C[C@@H]1CCCCO[C@H](CN(C)C)[C@H](C)CN([C@H](C)CO)C(=O)c2cc(NC(=O)c3ccncc3)ccc2O1	34*	/	-1	/	-1
COc1ccc(NC(=O)Nc2ccc3c(c2)C(=O)N([C@@H](C)CO)C[C@@H](C)[C@@H](CN(C)Cc2ccccc2)O3)cc1	-2	/	4	/	-2
C[C@@H]1CN([C@@H](C)CO)C(=O)c2cc(-c3cncnc3)cnc2O[C@@H]1CN(C)C(=O)Cc1cccnc1	-10	/	1	/	-4
Cc1noc(C)c1S(=O)(=O)Nc1ccc2c(c1)C(=O)N([C@H](C)CO)C[C@H](C)[C@H](CN(C)Cc1ccc(C(=O)Nc3ccccc3N)cc1)O2	24*	/	2	/	4
CCC1=C(OC(=O)N(CC)CC)N2C(=O)OC(=NCCOC)[C@]2(Cc2ccccc2)[C@H]2C1=CC[C@H]1C(=O)N(C)C(=O)[C@H]12	7	1	/	3	0
COc1ccc(NS(=O)(=O)c2cccc(C(=O)N3CCCC(C)C3)c2)cc1 (configuration not stated)	-1	1	19*	-4	1
O=C(NC1CCCC1)[C@H]1[C@H](CO)[C@H]2Cn3c(ccc(-c4cccnc4)c3=O)[C@@H]1N2CC1CC1	4	/	-4	/	14
C[C@H](CO)N1C[C@H](C)[C@@H](CN(C)C(=O)C2CCCCC2)OCCCC[C@H](C)Oc2ccc(NC(=O)Nc3cccc4ccccc34)cc2C1=O	14	/	5	/	3
CC(=O)N1c2ccccc2[C@H](C)[C@H]1C	70*	2	/	-2	3
O=C(c1cccc(-c2ccc(O)cc2)c1)N1CCOCC1	/	-1	/	1	/
CCCNC(=O)[C@@H]1[C@@H](CO)[C@@H]2Cn3c(cccc3=O)[C@H]1N2C(=O)NCCC	0	/	2	/	1
C[C@H]1CN([C@@H](C)CO)C(=O)c2cc(C3=CCCCC3)cnc2O[C@@H]1CN(C)C(=O)c1ccccc1	-12	/	-1	/	1
COc1ccc(S(=O)(=O)Nc2ccc3c(c2)C(=O)N([C@H](C)CO)C[C@H](C)[C@@H](CN(C)Cc2ccc4c(c2)OCO4)OCCCC[C@H](C)O3)cc1	30*	/	1	/	-6
